Test results as given in PubChem BioAssay (NCATS).
Inconclusive results are not listed. Entries that show only a call come without a potency. Active and inactive are the calls of the source. Calls follow the shape of the dose curve; as a rule, active = well fitted inhibition curve with a large enough effect; inconclusive = small, poorly fitted or top-dose-only effect; inactive = flat fitted curve, though single readings scatter.

System: HACAT
Assay: qHTS assay to identify novel small-molecules to repurpose for Merkel cell carcinoma treatment (AID 1296009); also: nearly all actives have a fitted effect of over 60% in size
Conditions: MCC and control cell lines, CellTiter-Glo viability, 72 h; at 44.8 µM (top of the series) unless noted
How it was run: (§1)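 Cell viability measured by CellTiter-Glo following 72 hr compound treatment at 37 degree celsius, with NPC and MIPE libraries tested in 8- and 11-point concentration series.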

| SMILES | outcome |
| --- | --- |
| CN(C)CCN(Cc1cccs1)c1ccccn1 | inactive |
| Cc1cccc(C)c1NC(=O)C(C)N (centres undefined) | inactive |
| COc1cc2c(cc1OC)-c1cc(=Nc3c(C)cc(C)cc3C)n(C)c(=O)n1CC2 | inactive |
| CSc1ccc(C(=O)c2[nH]c(=O)[nH]c2C)cc1 | inactive |
| CCOC(=O)C1=C(C)NC(C)=C(C(=O)OC)C1c1cccc(Cl)c1Cl (centres undefined) | inactive |
| CC(C)NCC(O)c1cc(O)cc(O)c1 (centres undefined) | inactive |
| CNCCCN1c2ccccc2CCc2ccccc21 | inactive |
| CCN(CC)CCOCCOC(=O)C1(c2ccccc2)CCCC1 | inactive |
| CC1=NS(=O)(=O)c2cc(Cl)ccc2N1 | inactive |
| COCCc1ccc(OCC(O)CNC(C)C)cc1 (centres undefined) | inactive |
| CN1CCN(CC(=O)N2c3ccccc3C(=O)Nc3cccnc32)CC1 | inactive [at 4.96 µM] |
| CCNC(=O)N1CCN(CCCC(c2ccc(F)cc2)c2ccc(F)cc2)CC1 | inactive |
| CN(C)CC[C@@H](c1ccc(Br)cc1)c1ccccn1 | inactive |
| Cc1nnc(SCC2=C(C(=O)O)N3C(=O)[C@@H](NC(=O)Cn4cnnn4)[C@H]3SC2)s1 | inactive |
| COCCOC(=O)C1=C(C)NC(C)=C(C(=O)OC(C)C)C1c1cccc([N+](=O)[O-])c1 (centres undefined) | inactive |

System: HEK293T
Assay: as above
Conditions: MCC and control cell lines, CellTiter-Glo viability, 72 h; at 44.8 µM (top of the series) unless noted
How it was run: as §1

| SMILES | outcome |
| --- | --- |
| C[C@]12CCC(=O)C=C1CC[C@@H]1[C@@H]2C(=O)C[C@@]2(C)[C@H]1CC[C@]2(O)C(=O)CO | inactive |
| CCCCNC(=O)NS(=O)(=O)c1ccc(C)cc1 | inactive |
| COCCc1ccc(OCC(O)CNC(C)C)cc1 (centres undefined) | inactive |
| Cc1nnc(SCC2=C(C(=O)O)N3C(=O)[C@@H](NC(=O)Cn4cnnn4)[C@H]3SC2)s1 | inactive |
| CCn1nc(C(=O)O)c(=O)c2cc3c(cc21)OCO3 | inactive |
| CN(C)C(=O)Oc1ccc[n+](C)c1 | inactive |
| NS(=O)(=O)c1cc2c(cc1Cl)NC(C1CC3C=CC1C3)NS2(=O)=O (centres undefined) | inactive |

System: MCC-13
Assay: as above
Conditions: MCC and control cell lines, CellTiter-Glo viability, 72 h; series mostly up to 46 µM
How it was run: as §1

| SMILES | Potency | activity change, negative = cytotoxicity |
| --- | --- | --- |
| CN(C)CCN(Cc1cccs1)c1ccccn1 | inactive |  |
| C[C@]12CCC(=O)C=C1CC[C@@H]1[C@@H]2C(=O)C[C@@]2(C)[C@H]1CC[C@]2(O)C(=O)CO | inactive |  |
| Cc1cccc(C)c1NC(=O)C(C)N (centres undefined) | inactive |  |
| CSc1ccc(C(=O)c2[nH]c(=O)[nH]c2C)cc1 | inactive |  |
| CCOC(=O)C1=C(C)NC(C)=C(C(=O)OC)C1c1cccc(Cl)c1Cl (centres undefined) | inactive |  |
| CC(C)NCC(O)c1cc(O)cc(O)c1 (centres undefined) | inactive |  |
| CNCCCN1c2ccccc2CCc2ccccc21 | inactive |  |
| CCCCNC(=O)NS(=O)(=O)c1ccc(C)cc1 | inactive |  |
| CCN(CC)CCOCCOC(=O)C1(c2ccccc2)CCCC1 | inactive |  |
| CC1=NS(=O)(=O)c2cc(Cl)ccc2N1 | inactive |  |
| Fc1ccc(C(c2ccc(F)cc2)N2CCN(C/C=C/c3ccccc3)CC2)cc1 | inactive |  |
| COCCc1ccc(OCC(O)CNC(C)C)cc1 (centres undefined) | inactive |  |
| NC1=NCC2c3ccccc3Cc3ccccc3N12 (centres undefined) | inactive |  |
| CN1CCN(CC(=O)N2c3ccccc3C(=O)Nc3cccnc32)CC1 |  | 8.41% [at 4.84 µM] (inactive) |
| CCNC(=O)N1CCN(CCCC(c2ccc(F)cc2)c2ccc(F)cc2)CC1 | inactive |  |
| CN(C)CC[C@@H](c1ccc(Br)cc1)c1ccccn1 | inactive |  |
| Cc1nnc(SCC2=C(C(=O)O)N3C(=O)[C@@H](NC(=O)Cn4cnnn4)[C@H]3SC2)s1 | inactive |  |
| CN(C(=O)CCCOc1ccc2[nH]c(=O)ccc2c1)C1CCCCC1 | inactive |  |
| CCn1nc(C(=O)O)c(=O)c2cc3c(cc21)OCO3 | inactive |  |
| CN(C)C(=O)Oc1ccc[n+](C)c1 | inactive |  |
| NS(=O)(=O)c1cc2c(cc1Cl)NC(C1CC3C=CC1C3)NS2(=O)=O (centres undefined) | inactive |  |
| COCCOC(=O)C1=C(C)NC(C)=C(C(=O)OC(C)C)C1c1cccc([N+](=O)[O-])c1 (centres undefined) | inactive |  |
| C#CCN(C)CCCOc1ccc(Cl)cc1Cl | inactive |  |
| Cc1nc2ccccn2c(=O)c1CCN1CCC(C(=O)c2ccc(F)cc2)CC1 | inactive |  |

System: MCC-26
Assay: as above
Conditions: MCC and control cell lines, CellTiter-Glo viability, 72 h; series mostly up to 46 µM
How it was run: as §1

| SMILES | Potency | activity change, negative = cytotoxicity |
| --- | --- | --- |
| CN(C)CCN(Cc1cccs1)c1ccccn1 | inactive |  |
| CN(C)CCCN1c2ccccc2Sc2ccc(C(F)(F)F)cc21 | inactive |  |
| C[C@]12CCC(=O)C=C1CC[C@@H]1[C@@H]2C(=O)C[C@@]2(C)[C@H]1CC[C@]2(O)C(=O)CO | inactive |  |
| Cc1cccc(C)c1NC(=O)C(C)N (centres undefined) | inactive |  |
| CSc1ccc(C(=O)c2[nH]c(=O)[nH]c2C)cc1 | inactive |  |
| CCOC(=O)C1=C(C)NC(C)=C(C(=O)OC)C1c1cccc(Cl)c1Cl (centres undefined) | inactive |  |
| CC(C)NCC(O)c1cc(O)cc(O)c1 (centres undefined) | inactive |  |
| CNCCCN1c2ccccc2CCc2ccccc21 | inactive |  |
| CCCCNC(=O)NS(=O)(=O)c1ccc(C)cc1 | inactive |  |
| CCN(CC)CCOCCOC(=O)C1(c2ccccc2)CCCC1 | inactive |  |
| OCCN1CCN(CC/C=C2/c3ccccc3Sc3ccc(C(F)(F)F)cc32)CC1 | inactive |  |
| CC1=NS(=O)(=O)c2cc(Cl)ccc2N1 | inactive |  |
| Fc1ccc(C(c2ccc(F)cc2)N2CCN(C/C=C/c3ccccc3)CC2)cc1 | inactive |  |
| COCCc1ccc(OCC(O)CNC(C)C)cc1 (centres undefined) | inactive |  |
| NC1=NCC2c3ccccc3Cc3ccccc3N12 (centres undefined) | inactive |  |
| COC(=O)C1=C(C)NC(C)=C(C(=O)OC(C)(C)CN(C)CCC(c2ccccc2)c2ccccc2)C1c1cccc([N+](=O)[O-])c1 (centres undefined) | inactive |  |
| CN1CCN(CC(=O)N2c3ccccc3C(=O)Nc3cccnc32)CC1 |  | 1.14% [at 4.84 µM] (inactive) |
| CCNC(=O)N1CCN(CCCC(c2ccc(F)cc2)c2ccc(F)cc2)CC1 | inactive |  |
| CN(C)CC[C@@H](c1ccc(Br)cc1)c1ccccn1 | inactive |  |
| Cc1nnc(SCC2=C(C(=O)O)N3C(=O)[C@@H](NC(=O)Cn4cnnn4)[C@H]3SC2)s1 | inactive |  |
| CN(C(=O)CCCOc1ccc2[nH]c(=O)ccc2c1)C1CCCCC1 | inactive |  |
| CCn1nc(C(=O)O)c(=O)c2cc3c(cc21)OCO3 | inactive |  |
| CCc1cccc(N(C)C(N)=Nc2cccc3ccccc23)c1 | inactive |  |
| CN(C)C(=O)Oc1ccc[n+](C)c1 | inactive |  |
| NS(=O)(=O)c1cc2c(cc1Cl)NC(C1CC3C=CC1C3)NS2(=O)=O (centres undefined) | inactive |  |
| COCCOC(=O)C1=C(C)NC(C)=C(C(=O)OC(C)C)C1c1cccc([N+](=O)[O-])c1 (centres undefined) | inactive |  |
| C#CCN(C)CCCOc1ccc(Cl)cc1Cl | inactive |  |
| Cc1nc2ccccn2c(=O)c1CCN1CCC(C(=O)c2ccc(F)cc2)CC1 | inactive |  |
